The text below walks through data of PubChem BioAssay (EPA / NIEHS).

Assay [1] is described as follows: ATG_CRE_CIS: Attagene CIS-FACTORIAL HepG2 Assay for human cAMP Responsive Element (CRE) binding protein 3 (AID 2282926). The conditions noted are these: HepG2 CRE cis-reporter, Attagene multiplexed mRNA; actives raise or lower the signal. The method in brief: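 Liver-derived HepG2, transfected with a CRE-containing reporter panel, exposed 24 h; transcript levels sized and quantified by capillary electrophoresis of labelled amplicons; signal changes either way referenced to vehicle.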

The target in assay [2] is CCAAT/enhancer-binding protein beta (Homo sapiens) (UniProt P17676). Put plainly: ATG_C_EBP_CIS: Attagene CIS-FACTORIAL HepG2 Assay for human CCAAT/Enhancer Binding Protein (C/EBP) beta (AID 2282927). As to conditions: HepG2 Attagene cis-factorial transcription factor reporter; actives raise or lower the signal. In outline: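 Changes in reporter mRNA, rather than exogenous chimeric receptor activity, reflect native C/EBP signalling in transfected HepG2 cells dosed for 24 h; transcripts are detected by RT-PCR and capillary electrophoresis.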

A short description of assay [3]: ATG_CMV_CIS: Attagene CIS-FACTORIAL HepG2 Assay for human CMV (Internal Marker) (AID 2282928).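 Also: endpoint acts as a background internal control marker rather than a target.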 The conditions noted are these: HepG2 CMV promoter reporter, transcription factor profiling; actives raise or lower the signal. The method in brief: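 24 h chemical treatment, HepG2 with transient multi-reporter transfection; RNA → oligo(dT) RT → PCR → 6-FAM extension → HpaI digest → CE fluorescence. Bidirectional fit, DMSO negative control.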

Assay [4] can be described thus: ATG_DR4_LXR_CIS: Attagene CIS-FACTORIAL HepG2 Assay for human Liver X Receptor (LXR), DR4 submotif (AID 2282929). The conditions noted are these: HepG2 Attagene DR4 cis-reporter, mRNA transcription; actives raise or lower the signal. The method in brief:
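Fluorescence intensity of labelled reporter cDNA fragments, separated by capillary electrophoresis, gives the signal. HepG2 cells bearing cis-regulated reporter constructs were treated 24 h; activity fitted bidirectionally relative to DMSO negative control.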

The target of assay [5] is Aryl hydrocarbon receptor (Homo sapiens) (UniProt P35869). The experiment in a line: ATG_Ahr_CIS: Attagene CIS-FACTORIAL HepG2 Assay for human Aryl Hydrocarbon Receptor (Ahr) (AID 2282930). The conditions noted are these: HepG2 AhR cis-factorial reporter transcription; actives raise or lower the signal. The method in brief: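 HepG2, transient MRTU (cis) transfection, 24 h exposure. RNA → cDNA → PCR → 6-FAM primer extension → HpaI 2 h 37 C → CE. Fit: bidirectional, DMSO baseline.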

Assay [6] in a line: ATG_AP_1_CIS: Attagene CIS-FACTORIAL HepG2 Assay for human Activator Protein 1 (AP-1) (AID 2282931). As to conditions: HepG2 Attagene cis-factorial AP-1 reporter mRNA; actives raise or lower the signal. In outline:
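Multiplexed HepG2 reporter assay, 24 h dosing. mRNA induction detected by RT-PCR plus capillary electrophoresis. Activity fitted in both directions against DMSO.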

Assay [7] can be described thus: ATG_BRE_CIS: Attagene CIS-FACTORIAL HepG2 Assay for human Bone Morphogenetic Protein (BMP) Response Element (BRE) (AID 2282933). As to conditions: HepG2 BMP response element reporter, Attagene transcription factor profiling; actives raise or lower the signal. In outline:
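Gain- or loss-of-signal was derived by bidirectional fitting against DMSO controls. The signal came from reporter mRNA, measured by RT-PCR and capillary electrophoresis, in HepG2 cells transiently carrying multiple reporter units and dosed for 24 h.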

Assay [8] addresses Transcription factor E2F1 (Homo sapiens) (UniProt Q01094). The experiment in a line: ATG_E2F_CIS: Attagene CIS-FACTORIAL HepG2 Assay for human E2F Transcription Factor 1 (AID 2282935). As to conditions: HepG2 Attagene cis-reporter, E2F reporter RNA transcripts; actives raise or lower the signal. In outline:
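Fluorescent RT-PCR products, digested with HpaI for 2 h at 37 C, are separated by capillary electrophoresis. Source RNA comes from transfected HepG2 cultures treated for 24 h.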

Assay [9] can be described thus: ATG_E_Box_CIS: Attagene CIS-FACTORIAL HepG2 Assay for human Enhancer Box (E-box) (AID 2282936). The conditions noted are these: HepG2 E-box cis-reporter transcription, actives raise or lower the signal. In outline: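 Fluorescent reporter fragments separated by capillary electrophoresis gave the signal; mRNA came from HepG2 cells transfected with cis-element reporters and treated 24 h. Curves fitted bidirectionally relative to DMSO controls.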

Assay [10] in a line: ATG_M_61_CIS: Attagene CIS-FACTORIAL HepG2 Assay for M61 Transcription Factor (Internal Marker) (AID 2282937). As to conditions: HepG2 Attagene CIS-FACTORIAL M61 internal marker reporter; actives raise or lower the signal. In outline: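 Endogenous transcription factor activity in HepG2 is read through transiently transfected cis-element reporter units. After 24 h dosing, RNA undergoes reverse transcription, PCR and primer extension with 6-FAM before capillary electrophoresis; DMSO-referenced bidirectional fit.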

The nature of assay [11]: ATG_M_19_CIS: Attagene CIS-FACTORIAL HepG2 Assay for M19 Transcription Factor (Internal Marker) (AID 2282939). As to conditions: HepG2 Attagene CIS-FACTORIAL M19 internal marker reporter; actives raise or lower the signal. The method in brief:
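Following a 24 h exposure, RNA from transfected HepG2 cells was reverse-transcribed, PCR-amplified with reporter-specific primers, end-labelled with 6-FAM and HpaI-digested before capillary separation. Values represent gain or loss versus DMSO.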

A short description of assay [12]: ATG_Ets_CIS: Attagene CIS-FACTORIAL HepG2 Assay for human Erythroblast Transformation Specific (ETS) (AID 2282941). The conditions noted are these: HepG2 ETS cis-reporter transcription, actives raise or lower the signal. The method in brief:
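Cis-regulated reporter mRNA induction in HepG2 (transient transfection), 24 h exposure, RT-PCR plus capillary electrophoresis detection; DMSO serves as negative control and baseline.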

For assay [13], the target named is Hepatocyte nuclear factor 3-beta (Homo sapiens) (UniProt Q9Y261). The experiment in a line: ATG_FoxA2_CIS: Attagene CIS-FACTORIAL HepG2 Assay for human Forkhead box A2 (FOXA2) (AID 2282942). As to conditions: HepG2 cis-reporter transcription factor activity, 24 h; actives raise or lower the signal. The method in brief:
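Reporter transcript induction is measured by fluorescence after capillary electrophoresis of RT-PCR products from HepG2 cells exposed 24 h. Cis-regulated reporter units report endogenous factor activity; curves fitted both directions against DMSO.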

Assay [14] can be described thus: ATG_GLI_CIS: Attagene CIS-FACTORIAL HepG2 Assay for human Zinc Finger Protein GLI1 (AID 2282945). The conditions noted are these: HepG2, Attagene cis-factorial reporter mRNA, GLI element; actives raise or lower the signal. In outline:
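Bidirectional curve fits relative to DMSO, using reporter mRNA levels from RT-PCR plus capillary electrophoresis. Cells were HepG2 transiently carrying cis-regulated reporter constructs, harvested 24 h after dosing.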

The target in assay [15] is Bile acid receptor (Homo sapiens) (UniProt Q96RI1). The experiment in a line: ATG_IR1_CIS: Attagene CIS-FACTORIAL HepG2 Assay for human Nuclear Receptor Subfamily 1 Group H Member 4 (NR1H4), IR1 submotif (AID 2282946). As to conditions: IR1 reporter transcription, actives raise or lower the signal. In outline: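 HepG2 cells transiently transfected with multiplexed cis-element reporter units read endogenous transcription factor activity. After 24 h compound exposure, reporter mRNA was quantified by RT-PCR, fluorescent labelling, HpaI digestion and capillary electrophoresis; bidirectional fitting versus DMSO baseline.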

Assay [16] is described as follows: ATG_AP_2_CIS: Attagene CIS-FACTORIAL HepG2 Assay for human Activator Protein 2 (AP-2) (AID 2282932). As to conditions: HepG2 AP-2 cis-reporter, Attagene transcription factor profiling; actives raise or lower the signal. In outline: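 Transiently transfected HepG2 cells are exposed to chemical for 24 h. Reporter transcripts are then measured as fluorescence following RT-PCR and capillary separation, and gain- or loss-of-signal is fitted relative to DMSO.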

Assay [17] concerns the target Retinoic acid receptor alpha (Homo sapiens) (UniProt P10276). The experiment in a line: ATG_DR5_RAR_CIS: Attagene CIS-FACTORIAL HepG2 Assay for human Retinoic Acid Receptor Alpha (RARE), DR5 submotif (AID 2282934).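 As to AC50: reporter responds to endogenous RAR alpha beta and gamma in HepG2 not RARA alone.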 The conditions noted are these: HepG2 Attagene cis-factorial RARE DR5 reporter, mRNA; actives raise or lower the signal. In outline: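 HepG2, transient cis-reporter transfection, 24 h exposure. mRNA readout: RT-PCR, FAM label, HpaI cut, capillary electrophoresis. DMSO baseline, gain/loss fitting.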

The nature of assay [18]: ATG_EGR_CIS: Attagene CIS-FACTORIAL HepG2 Assay for human Early Growth Response 1 (EGR1) (AID 2282938). The conditions noted are these: HepG2 Attagene CIS-FACTORIAL EGR reporter mRNA; actives raise or lower the signal. The method in brief:
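Activity is taken as induction or loss of reporter mRNA versus DMSO, fitted bidirectionally. Transcripts from cis-regulated reporter units in transiently transfected HepG2 were measured after 24 h by RT-PCR with capillary electrophoresis.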

A short description of assay [19]: ATG_FoxO_CIS: Attagene CIS-FACTORIAL HepG2 Assay for human Forkhead box O (FoxO) (AID 2282943). As to conditions: HepG2 Attagene cis-reporter, FoxO element, mRNA; actives raise or lower the signal. The method in brief:
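Human hepatoma HepG2 cells carry transiently introduced reporter transcription units controlled by cis promoter elements. Chemical treatment lasted 24 h, and mRNA signal was compared with DMSO.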

Assay [20] can be described thus: ATG_GATA_CIS: Attagene CIS-FACTORIAL HepG2 Assay for human GATA Binding Protein (AID 2282944). The conditions noted are these: HepG2 GATA cis-element reporter, Attagene multiplex mRNA; actives raise or lower the signal. In outline: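 DMSO serves as negative control and baseline for bidirectional fitting of reporter mRNA changes. HepG2 cells bearing transiently transfected cis-promoter reporters were exposed 24 h; transcripts detected via RT-PCR and capillary electrophoresis.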

Activity calls are given as the source filed them. The calls were made as follows: active = hit-call score of the fitted dose curve at least 0.9, where 1 is the maximum; inactive = score below 0.9.

Chain of Bile acid receptor (Homo sapiens) (Q96RI1 whole entry, looked up): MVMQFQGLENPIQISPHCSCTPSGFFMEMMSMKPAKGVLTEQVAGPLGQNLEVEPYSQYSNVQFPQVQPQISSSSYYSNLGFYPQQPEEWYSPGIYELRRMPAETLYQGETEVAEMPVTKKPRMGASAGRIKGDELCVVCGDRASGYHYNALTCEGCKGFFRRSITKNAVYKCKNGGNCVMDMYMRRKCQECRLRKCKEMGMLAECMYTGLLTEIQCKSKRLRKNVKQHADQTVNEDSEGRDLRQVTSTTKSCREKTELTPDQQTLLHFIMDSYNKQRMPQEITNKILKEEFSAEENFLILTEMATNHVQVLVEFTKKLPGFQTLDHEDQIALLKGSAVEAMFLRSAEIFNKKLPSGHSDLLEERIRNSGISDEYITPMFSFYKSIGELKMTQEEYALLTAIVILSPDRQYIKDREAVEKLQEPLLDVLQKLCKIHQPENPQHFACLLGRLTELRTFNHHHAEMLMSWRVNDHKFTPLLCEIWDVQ
Chain of Aryl hydrocarbon receptor (Homo sapiens) (P35869 whole entry, looked up): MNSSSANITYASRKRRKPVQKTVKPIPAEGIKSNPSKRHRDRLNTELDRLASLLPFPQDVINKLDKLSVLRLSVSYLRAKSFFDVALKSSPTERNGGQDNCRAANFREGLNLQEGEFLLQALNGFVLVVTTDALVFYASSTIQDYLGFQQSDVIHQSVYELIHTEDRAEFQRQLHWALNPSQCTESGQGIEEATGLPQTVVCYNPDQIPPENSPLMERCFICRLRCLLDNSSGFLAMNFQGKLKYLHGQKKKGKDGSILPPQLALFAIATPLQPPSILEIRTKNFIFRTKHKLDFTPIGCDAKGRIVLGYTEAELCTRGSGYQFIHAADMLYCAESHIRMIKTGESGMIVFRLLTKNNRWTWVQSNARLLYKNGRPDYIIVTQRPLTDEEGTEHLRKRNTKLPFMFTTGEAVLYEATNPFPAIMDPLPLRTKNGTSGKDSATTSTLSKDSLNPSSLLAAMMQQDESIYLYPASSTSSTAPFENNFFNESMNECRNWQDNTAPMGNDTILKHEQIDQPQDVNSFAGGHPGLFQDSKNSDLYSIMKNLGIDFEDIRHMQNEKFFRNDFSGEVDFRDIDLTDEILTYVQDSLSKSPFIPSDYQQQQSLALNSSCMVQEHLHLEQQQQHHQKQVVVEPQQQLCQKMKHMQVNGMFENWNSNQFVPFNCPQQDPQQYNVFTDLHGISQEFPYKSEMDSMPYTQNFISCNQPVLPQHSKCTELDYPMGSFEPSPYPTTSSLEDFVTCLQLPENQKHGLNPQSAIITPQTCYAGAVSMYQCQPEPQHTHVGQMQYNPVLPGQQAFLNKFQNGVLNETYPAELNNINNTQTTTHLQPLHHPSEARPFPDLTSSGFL
Chain of Transcription factor E2F1 (Homo sapiens) (Q01094 whole entry, looked up): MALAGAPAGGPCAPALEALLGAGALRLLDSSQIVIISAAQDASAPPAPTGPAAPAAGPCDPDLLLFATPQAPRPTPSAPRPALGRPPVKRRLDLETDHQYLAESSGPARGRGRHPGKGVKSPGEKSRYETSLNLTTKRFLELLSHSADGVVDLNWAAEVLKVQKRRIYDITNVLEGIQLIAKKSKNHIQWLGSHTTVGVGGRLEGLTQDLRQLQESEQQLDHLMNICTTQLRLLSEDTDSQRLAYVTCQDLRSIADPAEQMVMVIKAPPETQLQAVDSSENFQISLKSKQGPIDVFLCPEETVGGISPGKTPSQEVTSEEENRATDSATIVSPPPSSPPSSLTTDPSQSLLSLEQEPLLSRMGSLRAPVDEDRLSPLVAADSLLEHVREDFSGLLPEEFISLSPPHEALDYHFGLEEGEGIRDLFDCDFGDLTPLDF
Chain of CCAAT/enhancer-binding protein beta (Homo sapiens) (P17676 whole entry, looked up): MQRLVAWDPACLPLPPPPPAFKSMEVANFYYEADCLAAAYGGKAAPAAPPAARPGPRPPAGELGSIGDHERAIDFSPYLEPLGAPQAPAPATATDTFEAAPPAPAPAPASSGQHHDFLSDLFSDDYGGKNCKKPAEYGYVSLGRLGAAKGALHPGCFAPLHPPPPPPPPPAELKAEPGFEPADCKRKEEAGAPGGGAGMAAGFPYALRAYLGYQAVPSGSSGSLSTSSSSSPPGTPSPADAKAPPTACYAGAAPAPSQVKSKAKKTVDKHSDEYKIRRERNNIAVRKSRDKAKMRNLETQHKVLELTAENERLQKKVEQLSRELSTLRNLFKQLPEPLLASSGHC
Chain of Hepatocyte nuclear factor 3-beta (Homo sapiens) (Q9Y261 whole entry, looked up): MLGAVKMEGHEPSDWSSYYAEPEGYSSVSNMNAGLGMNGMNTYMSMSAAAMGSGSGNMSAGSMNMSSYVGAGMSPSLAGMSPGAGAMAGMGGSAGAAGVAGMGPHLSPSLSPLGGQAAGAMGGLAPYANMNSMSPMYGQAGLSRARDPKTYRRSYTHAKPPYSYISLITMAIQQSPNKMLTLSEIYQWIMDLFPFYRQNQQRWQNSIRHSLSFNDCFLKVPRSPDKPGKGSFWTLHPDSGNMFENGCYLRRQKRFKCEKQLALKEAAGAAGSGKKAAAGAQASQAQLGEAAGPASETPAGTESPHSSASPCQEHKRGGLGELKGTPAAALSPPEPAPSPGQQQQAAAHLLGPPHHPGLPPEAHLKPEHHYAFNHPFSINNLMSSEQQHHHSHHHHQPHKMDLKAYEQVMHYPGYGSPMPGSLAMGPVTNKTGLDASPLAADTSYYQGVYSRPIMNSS
Chain of Retinoic acid receptor alpha (Homo sapiens) (P10276 whole entry, looked up): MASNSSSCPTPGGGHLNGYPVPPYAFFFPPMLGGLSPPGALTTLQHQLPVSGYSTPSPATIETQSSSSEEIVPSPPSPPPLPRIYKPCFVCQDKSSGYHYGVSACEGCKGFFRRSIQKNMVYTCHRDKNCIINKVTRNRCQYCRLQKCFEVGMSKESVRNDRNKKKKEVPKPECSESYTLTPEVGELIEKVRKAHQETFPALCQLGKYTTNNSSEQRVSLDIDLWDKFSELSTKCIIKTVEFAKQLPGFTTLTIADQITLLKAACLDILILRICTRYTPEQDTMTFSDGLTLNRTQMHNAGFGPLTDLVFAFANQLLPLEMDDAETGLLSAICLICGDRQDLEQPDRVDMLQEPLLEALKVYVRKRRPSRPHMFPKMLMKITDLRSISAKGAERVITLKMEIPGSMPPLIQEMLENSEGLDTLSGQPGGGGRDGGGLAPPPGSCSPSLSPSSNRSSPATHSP

Usually AC50 stands for the concentration at which the activity in the assay is half-maximal. Consider `Cc1cccc(Nc2ccccc2)c1`, for which the molecule was called inactive in [1], in assay [2], in [3], in assay [5], in assay [7] and in assay [8]. Besides, the result in [9], in assay [10], in assay [11], in [13] and in assay [14] was inactive. The AC50 in assay [4] is 67.5 µM (active); in assay [6], 139 µM (active); in assay [12], 154 µM (active); in assay [15], 42.5 µM (active).
Take `C=C(C)C(=O)OCCOC1CC2CC1C1C=CCC21` (stereo unspecified): the outcome in assay [1], in assay [2], in assay [3], in assay [4], in assay [6] and in [16] was inactive. In addition, the outcome in assay [7], in assay [17], in assay [8], in [9], in assay [18] and in assay [11] was inactive. Further, the molecule was classed as inactive in assay [12], in assay [19], in assay [14] and in assay [15].
As for `COc1cc(CCC(C)=O)ccc1O`, the molecule was called inactive in assay [1], in [2], in [3], in assay [4], in assay [5] and in assay [6]. Further, the molecule was called inactive in assay [7], in assay [17], in assay [9], in assay [10], in assay [18] and in assay [11]. In addition, the result in assay [12], in [13], in assay [19], in assay [20], in assay [14] and in assay [15] was inactive.
In the case of `CC1CC(O)CC(C)(C)C1` (stereo unspecified), the molecule was called inactive in assay [1], in [2], in assay [3], in assay [4], in assay [5] and in assay [6]. Besides, the outcome in [7], in [17], in [8], in [9], in assay [10] and in assay [18] was inactive. Moreover, the outcome in assay [11], in [12], in [13], in [14] and in [15] was inactive.
For the molecule `NC(=S)NNC(N)=S`, the call in assay [1], in [2], in assay [3], in assay [4], in assay [6] and in assay [16] was inactive. The outcome in assay [7], in assay [17], in assay [8], in [9], in assay [10] and in assay [18] was inactive. Besides, the call in assay [11], in [12], in [13], in assay [19], in assay [20] and in [14] was inactive. Moreover, the molecule was called inactive in assay [15].
For the molecule `CC(C)CCCCCCCCCCCCCCC(=O)O`, the call in assay [1], in [2], in [3], in [4], in [5] and in assay [6] was inactive. The call in [7], in [8], in [9], in assay [10], in [18] and in [11] was inactive. Moreover, the outcome in assay [12], in [13], in assay [19], in assay [20] and in assay [14] was inactive. Further, in assay [17], the AC50 was 54.2 µM (active).
Consider `CCCCCCCCCCCCCCCC(=O)OC/C=C(C)/C=C/C=C(C)/C=C/C1=C(C)CCCC1(C)C`, for which the outcome in [1], in [2], in assay [3], in assay [4], in [5] and in assay [6] was inactive. Also, the result in assay [7], in [17], in [8], in assay [10], in assay [18] and in assay [11] was inactive. Moreover, the call in assay [13], in assay [20], in assay [14] and in [15] was inactive.
For the molecule `CC(Oc1cc(Cl)ccc1Cl)C(=O)O` (stereo unspecified), the molecule was classed as inactive in assay [1], in assay [2], in [3], in assay [4], in [5] and in assay [6]. Further, the outcome in [7], in [17], in assay [8], in assay [10], in assay [18] and in assay [11] was inactive. Further, the outcome in assay [12], in [13], in [19], in assay [20] and in assay [14] was inactive.
